# Bioassay records from PubChem.
# A selection: hits, their analogues and other compounds. The true share with any hit is near 2.2%.
# Nrf2 activator = qHTS of Nrf2 Activators; 410,000 compounds, 0.31% hits; AREc32 ARE-luciferase reporter (MCF7-derived line), luminescence, 24 h; Potency, µM (doses to about 46.1 µM), without a hit: at the top dose activation, actives largely listed as activators; AID 624171, 2012; note: % of control where 0% means no effect; nearly all actives have a fitted effect of over 65% in size
#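 Nrf2 activation is followed as ARE-luciferase induction in the AREc32 line after one day of compound treatment; luminescence is read with Steady-Glo.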
# A549 tox-1 = Nrf2 qHTS screen for inhibitors: counterscreen for cytotoxicity. 390,000 compounds, 0.16% hits. Potency, µM (series often up to 46 µM), for the others: top-dose activity change, negative = cytotoxicity, actives largely listed as inhibitors. A549 ARE-Fluc cells, CellTiter-Fluor viability, 18-24 h; note: % is set by controls: 0 for no effect and ±100 for the full control effect
#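 A549 ARE_Fluc cells in 5% FBS OPTI-MEM were exposed to compounds in concentration-response for 18-24 h at 37 deg C. Viability was read by CellTiter-Fluor fluorescence (Ex 405/Em 525) after 30 min, before the luciferase read.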
# Pin1 inh = qHTS Assay to Find Inhibitors of Pin1 | Pin1 FP peptide displacement, HiFluor488, 10 min | 390,000 compounds, 0.009% hits | Potency, µM (series often up to 115 µM), without a hit: top-dose activity, negative = inhibition, hits mostly inhibitors | Peptidyl-prolyl cis-trans isomerase NIMA-interacting 1 (Homo sapiens), Q13526; active = well fitted inhibition curve with a large enough effect in the polarisation, with a control signal flat, not every such curve was filed as active; inconclusive = small, poorly fitted or top-dose-only effect, or effect the other way, or a change in a side signal; inactive = no such curve, though single readings can be large or run the other way; the % refers to the polarisation; note: % is set by controls: 0 for no effect and ±100 for the full control effect
# Nrf2 inh = Nrf2 qHTS screen for inhibitors. A549 ARE-Fluc reporter, luciferase luminescence, 18-24 h. Potency, µM (highest dose often 46 µM), for the others: top-dose activity change, negative = inhibition, hits mostly inhibitors. 360,000 compounds, 2.1% hits. AID 504444, 2011; note: % is set by controls: 0 for no effect and ±100 for the full control effect; nearly all actives have a fitted effect of over 60% in size
#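 A549 ARE_Fluc cells (5000/well, 5% FBS OPTI-MEM) pre-incubated 2 h, then treated with compounds 18-24 h at 37C/5% CO2 in concentration-response. CellTiter-Fluor viability read first; BugLite luciferase luminescence after 15 min at room temperature gives Nrf2 activity.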
# FLuc enzyme inh = Nrf2 qHTS screen for inhibitors: Purified Fluc Biochemical Counterscreen for Hit Validation; AID 720522, 2013; shares compounds with Nrf2 inh; purified firefly luciferase, luminescence inhibition; Potency, µM (titrated, usually from 57.5 µM), for the others: top-dose activity change, negative = inhibition, most hits filed as inhibitors; 1,400 compounds, 4% hits; note: % is set by controls: 0 for no effect and ±100 for the full control effect; nearly all actives have a fitted effect of over 65% in size
# Target sequence (P08659 whole entry, looked up): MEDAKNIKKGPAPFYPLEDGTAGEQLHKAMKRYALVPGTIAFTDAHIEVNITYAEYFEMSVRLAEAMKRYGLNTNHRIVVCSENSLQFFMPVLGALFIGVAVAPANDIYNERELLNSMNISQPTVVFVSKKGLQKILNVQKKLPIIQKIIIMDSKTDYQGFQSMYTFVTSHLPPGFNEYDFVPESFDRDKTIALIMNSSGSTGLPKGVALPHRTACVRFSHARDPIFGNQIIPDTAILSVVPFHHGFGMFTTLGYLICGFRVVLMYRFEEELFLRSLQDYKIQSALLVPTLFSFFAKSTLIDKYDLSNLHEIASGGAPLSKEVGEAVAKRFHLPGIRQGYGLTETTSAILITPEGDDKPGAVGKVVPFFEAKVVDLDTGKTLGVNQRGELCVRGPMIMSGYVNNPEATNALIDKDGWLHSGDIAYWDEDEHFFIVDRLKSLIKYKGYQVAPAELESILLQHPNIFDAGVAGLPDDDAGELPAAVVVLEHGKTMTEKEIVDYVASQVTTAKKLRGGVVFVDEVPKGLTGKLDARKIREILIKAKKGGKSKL
# A549 tox-2 = Nrf2 qHTS screen for inhibitors: A549 ARE-Fluc Cytotoxicity Counterscreen for Hit Validation. shares compounds with Nrf2 inh. 1,400 compounds, 2% hits. A549 ARE-Fluc cells, cytotoxicity counterscreen. Potency, µM (top dose mostly 46.1 µM), without a hit: at the top dose activity change, negative = cytotoxicity, most hits filed as inhibitors;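 note: cells exposed to compounds for 18 to 24 hours; % is set by controls: 0 for no effect and ±100 for the full control effect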
# Nrf2 ARE inh = Nrf2 qHTS screen for inhibitors: Nrf2 A549 ARE-Fluc Confirmation Assay for Hit Validation; shares compounds with Nrf2 inh; A549 ARE-firefly luciferase reporter, luminescence; Potency, µM (series often up to 46.1 µM), inactives show at the top dose activity change, negative = inhibition, actives largely listed as inhibitors; 1,400 compounds, 74% hits; note: % is set by controls: 0 for no effect and ±100 for the full control effect; nearly all actives have a fitted effect of over 65% in size
# * marks the source's active call; other numbers are inactive results; ? = inconclusive; . = not tested or not shown. Unless noted, calls come from the whole dose curve; as a rule, active = well fitted curve in the direction sought with a large enough effect; inconclusive = small, poorly fitted or top-dose-only effect, or another doubt; inactive = no such curve, though single readings can be large; an effect the other way counts as inactive or inconclusive. Potency is the fitted concentration of half-maximal effect.
SMILES,Nrf2 activator,A549 tox-1,Pin1 inh,Nrf2 inh,FLuc enzyme inh,A549 tox-2,Nrf2 ARE inh
CC(C)(O)/C=C/C(=O)[C@](C)(O)C1[C@H](O)C[C@@]2(C)C3CC=C4C(C[C@H](O)[C@@H](O)C4(C)C)[C@]3(C)C(=O)C[C@]12C (some centres undefined),13%,?,0%,0.41µM*,1%,?,1.3µM*
C[C@H]1CCCC=CC2C[C@H](O)C[C@@H]2[C@H](O)C=CC(=O)O1 (some centres undefined),.,.,.,.,1%,?,0.23µM*
COc1ccc(CNC(=O)CSCc2cnn(-c3ccccc3)c2-n2cccc2)cc1OC,0%,-9%,?,9.2µM*,2%,-22%,8.2µM*
CC1=CC(O)C(O)C2(C)C1CC1OC(=O)CC3C(C)C(O)C(=O)C2C13CO (centres undefined),-2%,?,-1%,2.1µM*,3%,-29%,.
CC(C)OC(=O)c1cc(C(=O)c2cc(Cl)ccc2O)coc1=N,4%,-1%,25%,?,.,.,.
Cc1ccc(-c2nn(C)c(=O)c3ccccc23)cc1CNC(=O)/C=C/c1ccccc1,3%,-18%,5%,?,.,.,.
CCOc1ccc(-c2c(C)n(-c3ccc(OCC)cc3)c3[n+]2CCCCC3)cc1,7%,-1%,-3%,2.6µM*,-1%,?,1.2µM*
CCCn1cc(S(=O)(=O)c2ccc(OC)cc2)c(=O)c2cc(F)c(N3CCCCCC3)cc21,0%,-16%,9%,?,.,.,.
Cc1cccn2c(=O)c(/C=C(\C#N)c3nc4ccccc4s3)c(Oc3ccc(F)cc3)nc12,3%,-17%,?,18%,.,.,.
Nc1nc(F)nc2c1ncn2[C@@H]1O[C@H](CO)[C@@H](O)[C@@H]1O,-1%,-5%,-7%,5.8µM*,-2%,-21%,16µM*
COc1ccccc1N=Nc1ccc(N)c(C)c1,2%,?,4%,-5%,.,.,.
Oc1ccc2c3c1OC1c4[nH]c5ccccc5c4C[C@@]4(O)C(C2)N(CC2CC2)CC[C@]314 (some centres undefined),6%,-2%,-3%,-9%,.,.,.
CN(C)c1ccc(-[n+]2c(-c3ccccc3)cc(-c3ccccc3)cc2-c2ccccc2)cc1,0%,?,18%,2.9µM*,-3%,?,3.7µM*
CCOc1ccccc1NC(=O)c1sc2nc3c(cc2c1N)CN(Cc1ccccc1)CC3,1%,3%,?,?,.,.,.
Cc1ccc(-c2cc(-c3ccc(C)cc3)[n+](-c3ccccc3)c(-c3ccc(C)cc3)c2)cc1,-3%,?,-7%,2.6µM*,4%,5.8µM*,.
CC(=O)c1cccc(NC(=O)c2cc3c(s2)-c2c(C)cccc2OC3)c1,3%,-17%,5%,7.3µM*,-14%,-22%,6.5µM*
O=C(Nc1ccc(C(F)(F)F)cc1)c1cccn(Cc2ccc3c(c2)OC(F)(F)O3)c1=O,0%,-12%,-2%,?,.,.,.
C=C(C)[C@@]12OC3(c4ccccc4)O[C@@H]1C1[C@@H]4O[C@]4(CO)[C@@H](O)[C@]4(O)C(=O)C(C)=C[C@H]4[C@@]1(O3)[C@H](C)[C@H]2OC(=O)/C=C/C=C/c1ccccc1 (some centres undefined),-2%,-26%,6%,0.0052µM*,-1%,?,0.018µM*
C=CCn1c(O)c(C(C)=NCc2cc(OC)cc(OC)c2)c(=O)[nH]c1=O,0%,0%,5%,7.3µM*,2%,-14%,15µM*
Cc1ccc(C(=O)Oc2cc(N)n(S(=O)(=O)c3ccc(F)cc3)n2)cc1,-2%,8%,6%,1.8µM*,-17%,-7%,1.6µM*
